The list is not random: actives were taken first. Their share in the collection is about 3%.
TbPYK inhibitor: T. brucei pyruvate kinase inhibition; TbPYK enzyme, Kinase-Glo Plus ATP luminescence, 45 min; AID 624173; Potency, µM (series often up to 76.8 µM), actives largely listed as inhibitors; 0.12% of 410,000 active; Q57TT1; further: nearly all actives have a fitted effect of over 50% in size
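Enzyme and substrate buffer are dispensed first and compound is pin-transferred. ADP at 130 uM final then starts the reaction, which runs 45 min at room temperature. Detection reagent is added for 10 min before luminescence is imaged.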
LmPK inhibitor: inhibitors of Leishmania mexicana pyruvate kinase; purified LmPK, Kinase-Glo ATP luminescence, 1 h; AID 1721; 0.37% of 290,000 active; Q27686; Potency, µM (series often up to 57.5 µM), most hits filed as inhibitors
Target sequence (Q27686 whole entry, looked up): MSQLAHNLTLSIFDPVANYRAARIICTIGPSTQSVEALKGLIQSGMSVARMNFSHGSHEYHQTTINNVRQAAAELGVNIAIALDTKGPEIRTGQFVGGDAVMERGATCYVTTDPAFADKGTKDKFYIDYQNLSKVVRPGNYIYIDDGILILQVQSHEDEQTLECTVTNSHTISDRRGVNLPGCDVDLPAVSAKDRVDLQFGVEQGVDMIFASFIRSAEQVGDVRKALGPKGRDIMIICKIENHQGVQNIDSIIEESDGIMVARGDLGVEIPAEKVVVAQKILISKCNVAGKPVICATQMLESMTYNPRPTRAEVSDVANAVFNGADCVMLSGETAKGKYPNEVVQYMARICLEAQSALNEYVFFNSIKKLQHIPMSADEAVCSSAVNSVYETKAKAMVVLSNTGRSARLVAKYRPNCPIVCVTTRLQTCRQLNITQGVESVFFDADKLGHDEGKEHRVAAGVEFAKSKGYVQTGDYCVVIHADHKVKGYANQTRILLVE
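ATP generated from ADP (0.1 mM) and PEP (0.5 mM) by 0.1 nM LmPK over 1 h at room temperature (pH 7.2 imidazole buffer) was detected by coupled luciferase luminescence. Values were normalized to uninhibited and no-enzyme wells.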
Sm TGR inh: S. mansoni TGR enzyme inhibition; purified TGR, DTNB reduction, TNB absorbance 405 nm; Potency, µM (series often up to 114 µM), actives largely listed as inhibitors; AID 485364; 3% of 360,000 active; Q962Y6; further: nearly all actives have a fitted effect of over 60% in size
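First, TGR (20 nM dispensed) and NADPH were mixed with compound. Second, a 15 min room-temperature incubation followed. Third, further NADPH and then DTNB were added to start the reaction. Finally, TNB absorbance was monitored kinetically.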
RE007 growth inh: less growth of the S. pombe RE007 Vpr strain. S. pombe RE007 Vpr strain, BacTiter-Glo ATP luminescence, 24 h. Potency, µM (highest dose often 92.2 µM), hits mostly inhibitors. 0.21% of 360,000 active. AID 651644; active means well fitted falling curve with a large enough effect; inconclusive means small, poorly fitted or top-dose-only effect; inactive means no such curve, though single readings can be large or run the other way; further: nearly all actives have a fitted effect of over 50% in size
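Fission yeast strain RE007, carrying one chromosomally integrated HIV-1 vpr copy, was seeded at OD 0.01 in PMG+AL medium with 23 nL pinned compound. After 24 h at 30 °C and 99% humidity, viability was read by BacTiter-Glo luminescence.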
A number is an active result; n = inactive; u = inconclusive; x = no result given; [ ] = remark or other dose. Unless noted, the call rests on the fitted dose curve; in most records, active means well fitted curve in the direction sought with a large enough effect; inconclusive means small, poorly fitted or top-dose-only effect, or another doubt; inactive means no such curve, though single readings can be large; an effect the other way counts as inactive or inconclusive.

SMILES | TbPYK inhibitor | LmPK inhibitor | Sm TGR inh | RE007 growth inh
COc1ccc([C@]23Cc4ccccc4C(O2)c2c(c4ccc(OC)cc4oc2=O)O3)cc1 | x | n[11.5 µM] | u | x
Cc1nnc(SCC(=O)Nc2ccc(Br)cc2)[nH]c1=O | n | x | n | x
CC1(C)Cc2nc3sc4c(=O)n(CC(=O)NCc5ccco5)cnc4c3cc2CO1 | n | n | 35µM | n
CC(NC(CCc1ccccc1)C(=O)O)C(=O)N1CCCC1C(=O)O (stereo not drawn) | n | x | x | x
O=C(CN1C(=O)CC(c2ccco2)Sc2ccccc21)NCC1CCCO1 (stereo not drawn) | n | n | 13µM | n
CCOc1ccc(CCNC(=O)c2cc3c(=O)oc4ccc(C)cc4c3s2)cc1OCC | n | x | n | x
O=C(OCc1cc(Cl)ccc1OC(F)F)c1ccc([N+](=O)[O-])o1 | x | n | 12.6µM | x
COc1ccc(NC(=O)N(C)C[C@H]2Oc3c(NS(=O)(=O)c4cccs4)cccc3C(=O)N([C@@H](C)CO)C[C@@H]2C)cc1 | n | x | x | n
CCOc1cc(CNC(=O)c2ccc3c(c2)N(C)C(=O)C2CCCCN32)ccc1OC (stereo not drawn) | n | x | n | x
CC1(C)CC(NC(=O)c2ccc(-c3ccc([N+](=O)[O-])cc3)o2)CC(C)(C)N1 | n | n | 40µM | n
CCCCNC(=O)Cn1nc(N2CCN(c3ccccc3OC)CC2)ccc1=O | n | x | n | x
COc1ccc(C(=O)COC(=O)c2cc(-c3ccccc3)nc3c(C)cccc23)cc1 | n | x | n | x
Oc1c(C(c2ccc(Cl)cc2)N2CCCC2)cc(Cl)c2cccnc12 (stereo not drawn) | n | n | 3.2µM | n
CCOc1ccccc1N1Cc2cc(C)c(C)cc2C1 | n | n | u | n
O=C1C2C(C(=O)N1Cc1ccco1)C1C=CC2C12CC2 (stereo not drawn) | n | n | n | n
O=C1NC(=O)/C(=C/c2ccco2)N1 | n | x | n | x
O=S(=O)(c1cccc(-c2n[nH]c(=S)n2Cc2ccccc2)c1)N1CCOCC1 | u | n | n | n
CCC(Sc1nc2cc3c(cc2c(=O)n1CCCCCC(=O)NCc1ccc2c(c1)OCO2)OCO3)C(=O)NCCCOC (stereo not drawn) | n | x | n | x
Cc1nn(CC(=O)Nc2ccc3c(c2)nc2n3CCOC2)c(=O)c2ccccc12 | n | n | n | n
Cc1cccc2cc(CN(Cc3ccco3)C(=O)c3ccncc3)c(=O)[nH]c12 | n | n | 31.6µM | n
CC(C)CCSc1cc(NCCO)c([N+](=O)[O-])c2nonc12 | n | n | 2.51µM | n
COc1ccc(C(=O)CSc2ccc(-c3ccco3)nn2)cc1 | n | n | 32µM | n
CC1=CN2C(=N)/C(=C/c3ccc([N+](=O)[O-])o3)C(=O)N=C2S1 | n | n | 3.5µM | 32µM
Cc1ccc(-c2cc(-c3ccc4c(c3)OCO4)c(C#N)c(N)n2)o1 | n | n | 10µM | n
CC12CCC(C(=O)N(CSC(=S)N/N=C\c3ccccc3)C1=O)C2(C)C (stereo not drawn) | u | n | 4.5µM | n
SMILES | TbPYK inhibitor | LmPK inhibitor | Sm TGR inh | RE007 growth inh
CC(=O)Nc1ccc(S(=O)(=O)NCCC(=O)NCCCc2ccccc2)cc1 | n | x | n | n
COc1cc(/C=N/N2CCCCC2)cc(OC)c1O | u | n | 14µM | n
Cc1ccccc1-c1noc(-c2ccc(Cl)cc2)n1 | n | n | n | n
Cc1cc(O)c(C(c2ccc(F)cc2)N2CCCCC2)c(=O)n1Cc1ccco1 (stereo not drawn) | n | x | 20µM | x
CC#CC#Cc1cccc(=O)o1 | n | n | 20µM | n
CO[C@H]1CN(C)C(=O)c2ccc(NC(=O)C3CCC3)cc2OC[C@H](C)N(Cc2ccccn2)C[C@@H]1C | x | x | x | n
O=C(c1ccco1)N1CCC2(CCCN(c3ccncc3)C2)CC1 | n | x | x | x
N#C/C(=C/c1ccc(N2CCCCC2)cc1)c1cccc(F)c1 | n | n | n | n
COC(=O)C1=C(C(=O)OC)[C@@H]2N(C)c3ccccc3[C@@]23C[C@@H](CO)N(C(=O)c2cc(C)oc2C)C3=N1 | x | n[11.5 µM] | x | x
COc1ccc(C(=O)NCC(c2ccco2)S(=O)(=O)c2ccc(F)cc2)cc1 (stereo not drawn) | n | x | n | x
O=C(O)CCN1CC2([N+](=O)[O-])C=CC(=O)C([N+](=O)[O-])(C1)C2CC(=O)c1ccccc1 (stereo not drawn) | n | n | 18µM | n
Cc1c(-c2ccc(Cl)cc2)[n+](=O)c(-c2ccccc2)cn1[O-] | n | n | 50µM | n
N#CC1(c2ccccc2)CCC(=NNS(=O)(=O)c2ccccc2)CC1 (stereo not drawn) | n | x | 40µM | n
COc1cccc(-c2nc(CS(=O)CC(=O)NCCCOC(C)C)c(C)o2)c1 (stereo not drawn) | n | n | 25.1µM | n
CC(C)c1nnc(N2C(=O)c3oc4ccccc4c(=O)c3C2c2cccc(O)c2)s1 (stereo not drawn) | n | x | n | x
Cn1cccc1Cc1nnc(SCC(=O)NCc2ccco2)n1-c1ccc(F)cc1 | n | n | 44.7µM | n
COc1ccc(NC(=O)c2ccco2)cn1 | n | n | n | n
N#CC1=C2SCN(c3ccc(F)cc3)CN2C(=O)CC1c1cccc(F)c1 (stereo not drawn) | u | n | u | n
C#CCOCCOCCOCCNc1nc(N2CCN(C(=O)[C@H](CCC(=O)O)n3cc(C(N)CO)nn3)CC2)nc(N2CCN(C(=O)[C@H](Cc3ccc(O)cc3)n3cc(C(N)CC(C)C)nn3)CC2)n1 (stereo partly drawn) | x | n | 10µM | x
O=C(N/N=C/C=C/c1ccco1)c1cccnc1 | n | n | 22.4µM | n
COc1ccc([N+](=O)[O-])cc1N(CC(O)CN1CCCCC1)S(=O)(=O)c1ccc(C)cc1 (stereo not drawn) | n | n | 35µM | n
Cc1ccc(NC(=O)Cn2cc(S(=O)(=O)N3CCN(c4ccccc4F)CC3)c3ccccc3c2=O)cc1F | n | x | n | x
CCCCN(CCCC)CCCNC(=O)c1cc(-c2ccc(Cl)s2)nc2ccccc12 | n | x | n | x
NC1(C#Cc2ccc3oc(=O)c(-n4cc(-c5ccsc5)nn4)cc3c2)CCCCC1 | n | x | 56µM | n
O=C(CCl)N1CCN(S(=O)(=O)c2ccc3c(c2)CCC3)CC1 | n | x | 5µM | n
SMILES | TbPYK inhibitor | LmPK inhibitor | Sm TGR inh | RE007 growth inh
COc1ccc(/C=C2\SC(c3ccc(C)cc3)=NC2=O)cc1OC | 8.91µM | u | n | n
CCOc1ccc(NS(=O)(=O)c2ccc3[nH]cc(C(=O)N4CCCC4)c(=O)c3c2)cc1 | n | x | n | x
C=CCN1C(=O)/C(=C/c2ccsc2)SC1=S | n | n | n | n
CCC(Sc1nnc2c(n1)[nH]c1ccccc12)C(=O)Nc1ccccc1OC (stereo not drawn) | n | x | n | x
C=CCc1ccccc1OCC(O)CN1CCN(C(=O)OCC)CC1 (stereo not drawn) | n | n | 40µM | n
COc1ccc(/C=C/c2nc(C#N)c(N3CCC(C)CC3)o2)cc1OC | n | x | n | x
c1ccc(-c2noc(-c3ccno3)n2)nc1 | n | n | n | n
Cc1ccc(NC2=NC(c3ccccc3)n3c(nc(C)cc3=O)N2)c(C)c1 (stereo not drawn) | n | n | 25µM | n

From PubChem BioAssay
